# In PubChem BioAssay (EPA / NIEHS):
# “And” between values parts separate entries of the source, which are not always exact repeats. Equal entries are not always repeated. Inconclusive results are not listed. The source made the active and inactive calls. How the source made its calls, unless noted: active means hit-call score of the fitted dose curve at least 0.9, where 1 is the maximum; inactive means score below 0.9.
# Key:
# [1] = read-out: Secreted IgG (sIgG), gene 3500; experiment: BSK_BT_sIgG: BioMAP Diversity Plus: BT Assay for Secreted IgG (sIgG) Biomarker Activity (AID 2284226); details: primary human B cells with PBMC
# In short: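 Human B cell/PBMC co-culture; compound exposure 24 h; sIgG by ELISA; gain-of-signal fit vs DMSO baseline.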
# [2] = BSK_BT_Bcell_Proliferation: Viability Assessment in the BioMAP Diversity Plus: BT Assay for B cell Proliferation (AID 2284227); details: primary human B cells with PBMC
# In short: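 SRB-based protein staining (0.1% SRB after 10% TCA fixation, 560 nm) quantifies proliferation in human B cells co-cultured with PBMC, 72 h post-dosing, with signal gain scored relative to DMSO negative control.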
# [3] = read-out: Interleukin 6 (IL6), IL6 (gene 3569); experiment: BSK_BT_xIL6: BioMAP Diversity Plus: BT Assay for Interleukin 6 (IL6) Biomarker Activity (AID 2284228); details: primary human B cells with PBMC
# In short: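 Secreted IL-6 in the primary human B cell plus PBMC system, measured by Luminex at 24 h post-chemical, DMSO as baseline. Alamar Blue viability: 75,000 cells/well, chemical 1 h before SEB/TSST-1 (20 ng/mL each), 90 h, then 6 h dye.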
# [4] = read-out: Interleukin 17A (IL17A), IL17A (gene 3605); experiment: BSK_BT_xIL17A: BioMAP Diversity Plus: BT Assay for Interleukin 17A (IL17A) Biomarker Activity (AID 2284229); details: primary human B cells with PBMC
# In short: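 Luminex xMAP quantification of secreted IL-17A after 24 h chemical exposure of a primary human B cell/PBMC co-culture. Signal increases fitted relative to DMSO negative control.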
# [5] = read-out: Tumor necrosis factor (Homo sapiens) (UniProt P01375); experiment: BSK_BT_xTNFa: BioMAP Diversity Plus: BT Assay for Tumor necrosis factor alpha (TNF-alpha) Biomarker Activity (AID 2284230); details: primary human B cells with PBMC
# In short: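 Compounds were added to a B cell plus PBMC co-culture, and after 24 h secreted TNF-alpha was quantified with Luminex xMAP technology, with responses fitted upward from the DMSO control.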
# [6] = read-out: Vascular cell adhesion molecule 1 (VCAM1), VCAM1 (gene 7412); experiment: BSK_MyoF_VCAM1: BioMAP Diversity Plus: MyoF Assay for Vascular cell adhesion molecule 1 (VCAM1) Biomarker Activity (AID 2284231); details: primary human lung fibroblasts
# In short: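 ELISA readout of VCAM-1 on human lung fibroblast cultures 24 hours after dosing, analyzed for signal gain relative to DMSO. Overt cytotoxicity was checked by sulforhodamine B total-protein staining in parallel cultures.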
# [7] = UKN2_HCS_IMR90_cell_viability: Viability Assessment in the University of Konstanz (UKN) Leist Lab Neural Crest Cell Migration Assay in human induced IMR90 Pluripotent Stem Cells (UKN2) (AID 2284233);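 further: cells exposed to compound for 24 h after a 24 h migration phase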
# In short: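 After calcein-AM/Hoechst staining, viability is quantified by high-content fluorescence imaging, relative to DMSO, in iPSC (IMR90)-derived neural crest cells. Exposure lasts 24 h, starting after a 24 h migration period on PLO/laminin/fibronectin coating.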
# [8] = UKN4_HCS_LUHMES_cell_viability: Viability Assessment in the University of Konstanz (UKN) Leist Lab Neurite Outgrowth Assay in human LUHMES cells (UKN4) (AID 2284232)
# In short: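 Day-2 differentiated LUHMES, 30000 cells/well, dosed ~30 min–2 h post-seeding; 24 h treatment incl. staining; Hoechst H-33342 + calcein-AM at 23.5 h; HCS imaging; DMSO-normalized, bidirectional fit.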
# [9] = TAMU_HCS_1.5hr_SingleDonor1434_Cytotoxicity: Cytotoxicity Assessment using High-content Screening (HCS) Fluorescent Imaging for the Texas A&M University (TAMU) 1.5-hr Human Induced Pluripotent Stem Cell (iPSC)-derived Cardiotoxicity Assay (AID 2284234; active means hit-call score of the fitted dose curve at least 0.9, where 1 is the maximum)
# In short: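 Nuclear counts from Hoechst 33342 imaging define cytotoxicity here, with EC10 (10% cell-count loss relative to DMSO) as point of departure. iPSC cardiomyocytes received 0.2-100 uM test chemical in 0.5% DMSO for 1.5 h at 37 C.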
# [10] = TAMU_PeakParms_SingleDonor1434_QT: Texas A&M University (TAMU) 1.5-hr Human Induced Pluripotent Stem Cell (iPSC)-derived Cardiomyocytes Calcium (Ca+2) Flux Assay for Cardiotoxicity: QT (decay-rise ratio) (AID 2284235; active means hit-call score of the fitted dose curve at least 0.9, where 1 is the maximum)
# In short: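 Decay/rise ratio of calcium-flux fluorescence scored after 90 min exposure (37C) of donor 1434 iPSC cardiomyocytes to 0.2–100 uM (0.5% DMSO). Beat-cessation and severe-notch points removed; POD is EC05, a 5% rise over DMSO.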
# Tumor necrosis factor (Homo sapiens), sequence (P01375 whole entry, looked up): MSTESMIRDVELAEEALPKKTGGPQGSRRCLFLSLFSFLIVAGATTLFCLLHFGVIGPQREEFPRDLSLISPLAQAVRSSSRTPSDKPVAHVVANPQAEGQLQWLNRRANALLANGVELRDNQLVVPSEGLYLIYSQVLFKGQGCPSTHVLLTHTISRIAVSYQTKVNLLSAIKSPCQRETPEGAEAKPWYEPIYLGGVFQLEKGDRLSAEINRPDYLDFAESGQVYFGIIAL
smiles,measurement,setting,value
CCOC(=O)/C=C(C)/C=C/C[C@@H](C)CCCC(C)C,AC50,[1],20 µM (active)
same,AC50,[2],27 µM (active)
same,AC50,[3],20.8 µM (active)
same,AC50,[4],20 µM (active)
same,AC50,[5],30.6 µM (active)
same,AC50,[6],29.2 µM (active)
COP(=S)(OC)Oc1ccc(S(=O)(=O)N(C)C)cc1,AC50,[1],9.48 µM (active)
same,outcome,[2],inactive
same,outcome,[3],inactive
same,outcome,[4],inactive
same,outcome,[5],inactive
same,outcome,[6],inactive
CCOP(=S)(OCC)Oc1ccc(S(C)=O)cc1 (stereo not drawn),outcome,[1],inactive
same,outcome,[2],inactive
same,outcome,[3],inactive
same,outcome,[4],inactive
same,outcome,[5],inactive
same,outcome,[6],inactive
ClC1=C(Cl)[C@]2(Cl)[C@H]3[C@H]([C@H]4C=C[C@H]3C4)[C@@]1(Cl)C2(Cl)Cl,AC50,[1],7.53 µM (active)
same,AC50,[2],36.3 µM (active)
same,AC50,[3],20 µM (active)
same,AC50,[4],24.4 µM (active)
same,AC50,[5],33.1 µM (active)
same,AC50,[6],3.97 µM (active)
COC[C@H](C)N(C(=O)CCl)c1c(C)csc1C,outcome,[1],inactive
same,outcome,[2],inactive
same,outcome,[3],inactive
same,outcome,[4],inactive
same,outcome,[5],inactive
same,outcome,[6],inactive
O=C(OC1CCCCC1)c1ccccc1C(=O)OC1CCCCC1,AC50,[1],34.2 µM (active)
same,AC50,[2],31.7 µM (active)
same,AC50,[3],28.3 µM (active)
same,AC50,[4],20.9 µM (active)
same,AC50,[5],32.1 µM (active)
same,AC50,[6],20.9 µM (active)
COC(=O)c1sccc1S(=O)(=O)NC(=O)Nc1nc(C)nc(OC)n1,outcome,[1],inactive
same,outcome,[2],inactive
same,outcome,[3],inactive
same,outcome,[4],inactive
same,outcome,[5],inactive
same,outcome,[6],inactive
CC(C)CCCCCCOC(=O)c1ccccc1C(=O)OCCCCCCC(C)C,outcome,[1],inactive
same,outcome,[2],inactive
same,outcome,[3],inactive
same,outcome,[4],inactive
same,outcome,[5],inactive
same,outcome,[6],inactive
CC(=O)C(Cl)C(=O)N(C)C (stereo not drawn),AC50,[1],20 µM (active)
same,AC50,[2],25 µM (active)
same,AC50,[3],27.9 µM (active)
same,outcome,[4],inactive
same,AC50,[5],29.6 µM (active)
same,outcome,[6],inactive
O=C(O)C(F)(F)C(F)(F)C(F)(F)C(F)(F)C(F)(F)C(F)(F)F,outcome,[1],inactive
same,outcome,[2],inactive
same,outcome,[3],inactive
same,outcome,[4],inactive
same,outcome,[5],inactive
same,outcome,[6],inactive
COc1cc(OC)nc(NC(=O)NS(=O)(=O)c2ncccc2C(=O)N(C)C)n1,outcome,[1],inactive
same,outcome,[2],inactive
same,outcome,[3],inactive
same,outcome,[4],inactive
same,outcome,[5],inactive
same,outcome,[6],inactive
OCc1ccco1,AC50,[1],26.1 µM (active)
same,AC50,[2],26.7 µM (active)
same,outcome,[3],inactive
same,outcome,[4],inactive
same,outcome,[5],inactive
same,outcome,[6],inactive
CCOP(=S)(OCC)SCCS(=O)(=O)CC,outcome,[1],inactive
same,outcome,[2],inactive
same,outcome,[3],inactive
same,outcome,[4],inactive
same,outcome,[5],inactive
same,outcome,[6],inactive
Oc1c(I)cc(I)cc1I,outcome,[1],inactive
same,outcome,[2],inactive
same,outcome,[3],inactive
same,outcome,[4],inactive
same,outcome,[5],inactive
same,AC50,[6],8.17 µM (active)
CCSC(C)CC1CC(=O)C(C(CC)=NOC/C=C/Cl)=C(O)C1 (stereo not drawn),outcome,[1],inactive
same,outcome,[2],inactive
same,outcome,[3],inactive
same,outcome,[4],inactive
same,outcome,[5],inactive
same,outcome,[6],inactive
CCCCCCCCC(=O)NCc1ccc(O)c(OC)c1,outcome,[1],inactive
same,outcome,[2],inactive
same,outcome,[3],inactive
same,outcome,[4],inactive
same,outcome,[5],inactive
same,outcome,[6],inactive
BrCCBr,outcome,[1],inactive
same,outcome,[2],inactive
same,outcome,[3],inactive
same,outcome,[4],inactive
same,outcome,[5],inactive
same,outcome,[6],inactive
CCNc1nc(NC(C)(C)C)nc(SC)n1,AC50,[1],26.7 µM (active)
same,outcome,[2],inactive
same,outcome,[3],inactive
same,outcome,[4],inactive
same,AC50,[5],20 µM (active)
same,AC50,[6],20 µM (active)
O=C(O)C(F)(F)C(F)(F)C(F)(F)C(F)(F)C(F)(F)C(F)(F)C(F)(F)C(F)(F)C(F)(F)C(F)(F)F,outcome,[1],inactive
same,outcome,[2],inactive
same,outcome,[3],inactive
same,outcome,[4],inactive
same,outcome,[5],inactive
same,AC50,[6],4.85 µM (active) and 4.92 µM (active)
C(=NC1CCCCC1)=NC1CCCCC1,AC50,[1],1.82 µM (active)
same,AC50,[2],5.75 µM (active)
same,AC50,[3],9.07 µM (active)
same,AC50,[4],6.39 µM (active)
same,AC50,[5],10.9 µM (active)
same,AC50,[6],11.8 µM (active)
Nc1cccc2ccccc12,outcome,[1],inactive
same,AC50,[2],20 µM (active)
same,outcome,[3],inactive
same,outcome,[4],inactive
same,outcome,[5],inactive
same,outcome,[6],inactive
COP(=O)(OC)O/C(=C\Cl)c1cc(Cl)c(Cl)cc1Cl,outcome,[7],inactive
O=C(O)CCC(F)(C(F)(F)F)C(F)(F)F,outcome,[1],inactive
same,outcome,[2],inactive
same,outcome,[3],inactive
same,outcome,[4],inactive
same,outcome,[5],inactive
same,outcome,[6],inactive
Nc1ccc(-c2ccc(N)c(Cl)c2)cc1Cl,AC50,[1],6.09 µM (active)
same,AC50,[2],20 µM (active)
same,outcome,[3],inactive
same,AC50,[4],12.8 µM (active)
same,AC50,[5],20 µM (active)
same,AC50,[6],20 µM (active)
O=C1C2(Cl)C3(Cl)C4(Cl)C(Cl)(Cl)C5(Cl)C3(Cl)C1(Cl)C5(Cl)C24Cl (stereo not drawn),AC50,[8],7.53 µM (active)
same,AC50,[7],3.06 µM (active)
COP(=S)(OC)Oc1ccc(Sc2ccc(OP(=S)(OC)OC)cc2)cc1,AC50,[1],28.9 µM (active)
same,outcome,[2],inactive
same,outcome,[3],inactive
same,outcome,[4],inactive
same,outcome,[5],inactive
same,outcome,[6],inactive
NC(=S)Nc1ccccc1,outcome,[1],inactive
same,outcome,[2],inactive
same,outcome,[3],inactive
same,outcome,[4],inactive
same,outcome,[5],inactive
same,outcome,[6],inactive
COP(=S)(OC)Oc1c(Cl)cc(C)cc1Cl,AC50,[1],22.9 µM (active)
same,outcome,[2],inactive
same,outcome,[3],inactive
same,AC50,[4],10.7 µM (active)
same,outcome,[5],inactive
same,outcome,[6],inactive
C=C(C)C(=O)[O][Sn]([CH2]CCC)([CH2]CCC)[CH2]CCC,AC50,[8],0.181 µM (active)
same,AC50,[7],0.272 µM (active)
Oc1ccc(-c2ccccc2)cc1,outcome,[2],inactive
same,outcome,[3],inactive
same,outcome,[4],inactive
same,outcome,[5],inactive
same,outcome,[6],inactive
Oc1cccc2cccnc12,outcome,[9],inactive
same,outcome,[10],inactive
COP(=S)(OC)Oc1cc(Cl)c(Cl)cc1Cl,AC50,[1],34.3 µM (active)
same,outcome,[2],inactive
same,outcome,[3],inactive
same,outcome,[4],inactive
same,outcome,[5],inactive
same,AC50,[6],31.1 µM (active)
CC1(C)Cc2cccc(O)c2O1,outcome,[1],inactive
same,outcome,[2],inactive
same,outcome,[3],inactive
same,outcome,[4],inactive
same,outcome,[5],inactive
same,outcome,[6],inactive
CCOP(=S)(OCC)Oc1nc(Cl)c(Cl)cc1Cl,AC50,[8],231 µM (active)
same,outcome,[7],inactive
same,outcome,[9],inactive
O=S(=O)(c1ccc(Cl)cc1)c1ccc(Cl)cc1,outcome,[1],inactive
same,outcome,[2],inactive
same,outcome,[3],inactive
same,outcome,[4],inactive
same,outcome,[5],inactive
same,outcome,[6],inactive
CC(C)(C)c1cc(O)ccc1O,AC50,[9],50 µM (active)
same,outcome,[10],inactive
O=[N+]([O-])c1ccc2c3c(cccc13)CC2,outcome,[1],inactive
same,outcome,[2],inactive
same,AC50,[3],20 µM (active)
same,outcome,[4],inactive
same,outcome,[5],inactive
same,outcome,[6],inactive
Nc1ncc([N+](=O)[O-])s1,outcome,[1],inactive
same,outcome,[2],inactive
same,outcome,[3],inactive
same,outcome,[4],inactive
same,outcome,[5],inactive
same,outcome,[6],inactive
CCCCC(CC)CO[N+](=O)[O-] (stereo not drawn),outcome,[1],inactive
same,outcome,[2],inactive
same,outcome,[3],inactive
same,outcome,[4],inactive
same,outcome,[5],inactive
same,outcome,[6],inactive
CC(C)c1ccc(CO)cc1,outcome,[1],inactive
same,outcome,[2],inactive
same,outcome,[3],inactive
same,outcome,[4],inactive
same,outcome,[5],inactive
same,outcome,[6],inactive
O=Cc1cccc(Oc2ccccc2)c1,outcome,[1],inactive
same,outcome,[2],inactive
same,AC50,[3],5.07 µM (active)
same,outcome,[4],inactive
same,outcome,[5],inactive
same,outcome,[6],inactive
ClC(Cl)=C(Cl)C(Cl)=C(Cl)Cl,outcome,[1],inactive
same,AC50,[2],14.2 µM (active)
same,AC50,[3],11.8 µM (active)
same,outcome,[4],inactive
same,outcome,[5],inactive
same,outcome,[6],inactive
same,outcome,[9],inactive
